Consider 12 sequences from publication PMC5700166.

The target of test [1] is T1, GST-Nv-NF-kB (Ser allele) (Nematostella vectensis, UniProt A7UNT2 2-411).
T1 sequence: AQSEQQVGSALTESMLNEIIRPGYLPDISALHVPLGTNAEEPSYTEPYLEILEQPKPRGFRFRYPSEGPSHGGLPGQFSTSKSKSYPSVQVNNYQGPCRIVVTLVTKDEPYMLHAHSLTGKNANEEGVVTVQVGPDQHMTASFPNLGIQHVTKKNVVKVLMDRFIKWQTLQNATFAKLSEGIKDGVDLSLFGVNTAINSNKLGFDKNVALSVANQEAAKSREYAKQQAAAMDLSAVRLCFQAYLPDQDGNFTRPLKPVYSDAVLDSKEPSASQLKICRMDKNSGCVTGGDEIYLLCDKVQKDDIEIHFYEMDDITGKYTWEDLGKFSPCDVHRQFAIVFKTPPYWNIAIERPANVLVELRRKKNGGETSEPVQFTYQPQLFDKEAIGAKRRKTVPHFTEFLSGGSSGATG
The test can be described thus: protein-binding microarray (PBM); PBM: ~300 nM protein, 6 mM HEPES pH 7.8, 80 mM KCl, 0.5 mM EDTA, 0.5 mM EGTA, 6% glycerol, 35 ng/ul poly-dIdC, 1% milk, 1 h, room temperature; Ap Aiptasia and Nv Nematostella (sea anemones) / Co Capsaspora / Aq Amphimedon (sponge) / Dm Drosophila / Hu human; RHD is the Rel homology domain; high values mean tight binding. To be noted: dsDNA, one strand shown.

The target in the next test is GST-Hu-p50 (Homo sapiens, UniProt P19838 7-356). The test is described as above. To be noted: dsDNA, one strand shown.
GST-Hu-p50, sequence (P19838 7-356): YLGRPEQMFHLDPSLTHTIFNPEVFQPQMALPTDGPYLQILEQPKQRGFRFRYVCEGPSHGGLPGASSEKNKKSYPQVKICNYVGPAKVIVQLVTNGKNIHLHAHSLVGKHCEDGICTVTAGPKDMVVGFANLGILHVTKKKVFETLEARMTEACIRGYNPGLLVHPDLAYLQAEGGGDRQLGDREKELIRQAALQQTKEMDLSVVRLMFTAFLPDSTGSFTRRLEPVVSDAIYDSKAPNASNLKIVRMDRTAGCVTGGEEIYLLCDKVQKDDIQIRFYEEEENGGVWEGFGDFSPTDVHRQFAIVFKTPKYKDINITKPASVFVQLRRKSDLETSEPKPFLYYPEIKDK

For “CCGATTAACATCAGGGGGACAAATGATGTTAATCGGGTCTTGATTCGCTTGACGCTGCTG”, the binding signal in test [1] worked out at 5.1 z-score; with GST-Hu-p50, 3.81 z-score.

Turning to “CCGATTAACATCAGGGATCCCCATGATGTTAATCGGGTCTTGATTCGCTTGACGCTGCTG”, the binding signal turned out to be 5.06 z-score in test [1] and 4.35 z-score with GST-Hu-p50.

As to “CCGATTAACATCAGGGGAGTGTATGATGTTAATCGGGTCTTGATTCGCTTGACGCTGCTG”, the binding signal in test [1] was determined as 4.51 z-score; with GST-Hu-p50 it was 3.04 z-score.

Regarding “CCGATTAACATCAAAAAACCGTTTGATGTTAATCGGGTCTTGATTCGCTTGACGCTGCTG”, the binding signal is 2.22 z-score in test [1] and 1.52 z-score with GST-Hu-p50.

“CCGATTAACATCAAATTCCCAGATGATGTTAATCGGGTCTTGATTCGCTTGACGCTGCTG”: the binding signal in test [1] stood at 3.83 z-score; with GST-Hu-p50, 2.58 z-score.

Regarding “CCGATTAACATCACGGGAGTTCCTGATGTTAATCGGGTCTTGATTCGCTTGACGCTGCTG”, the binding signal turned out to be 1.6 z-score in test [1] and 2.24 z-score in the test with GST-Hu-p50.

For the sequence “CCGATTAACATCAGGGGATGACCTGATGTTAATCGGGTCTTGATTCGCTTGACGCTGCTG”, the binding signal was found to be 3.75 z-score in test [1] and 3.42 z-score with GST-Hu-p50.

On to “CCGATTAACATCAGGGATATTTATGATGTTAATCGGGTCTTGATTCGCTTGACGCTGCTG”, for which the binding signal in test [1] amounted to 2.29 z-score; with GST-Hu-p50, 2.35 z-score.

Consider “CCGATTAACATCAGGGAATGACCTGATGTTAATCGGGTCTTGATTCGCTTGACGCTGCTG”, for which the values for the binding signal (in test [1]; in the test with GST-Hu-p50) were 1.65 z-score and 2.08 z-score, respectively.

“CCGATTAACATCAGGGAAAAGGATGATGTTAATCGGGTCTTGATTCGCTTGACGCTGCTG”: the binding signal in test [1] stood at 4.08 z-score; with GST-Hu-p50, 1.47 z-score.

For “CCGATTAACATCAGGGGATTAGATGATGTTAATCGGGTCTTGATTCGCTTGACGCTGCTG”, the binding signal in test [1] came to 6.46 z-score; in the test with GST-Hu-p50, 4.35 z-score.

For the sequence “CCGATTAACATCAAAAAGGGAAATGATGTTAATCGGGTCTTGATTCGCTTGACGCTGCTG”, the binding signal in test [1] turned out to be 6.22 z-score; with GST-Hu-p50, 3.72 z-score.
